12-LOX inh – Primary qHTS assay for inhibitors of human arachidonate 12S-lipoxygenase (ALOX12): Round 2. AID 1671190, 2021. purified 12hLO, xylenol orange hydroperoxide absorbance. Potency, µM (series often up to 108 µM), inactives show at the highest dose activity change, negative = inhibition, hits mostly inhibitors. 1.1% of 580,000 active. Polyunsaturated fatty acid lipoxygenase ALOX12 (Homo sapiens), P18054; note: potency is the fitted concentration of half-maximal effect
Target sequence (P18054 whole entry, looked up): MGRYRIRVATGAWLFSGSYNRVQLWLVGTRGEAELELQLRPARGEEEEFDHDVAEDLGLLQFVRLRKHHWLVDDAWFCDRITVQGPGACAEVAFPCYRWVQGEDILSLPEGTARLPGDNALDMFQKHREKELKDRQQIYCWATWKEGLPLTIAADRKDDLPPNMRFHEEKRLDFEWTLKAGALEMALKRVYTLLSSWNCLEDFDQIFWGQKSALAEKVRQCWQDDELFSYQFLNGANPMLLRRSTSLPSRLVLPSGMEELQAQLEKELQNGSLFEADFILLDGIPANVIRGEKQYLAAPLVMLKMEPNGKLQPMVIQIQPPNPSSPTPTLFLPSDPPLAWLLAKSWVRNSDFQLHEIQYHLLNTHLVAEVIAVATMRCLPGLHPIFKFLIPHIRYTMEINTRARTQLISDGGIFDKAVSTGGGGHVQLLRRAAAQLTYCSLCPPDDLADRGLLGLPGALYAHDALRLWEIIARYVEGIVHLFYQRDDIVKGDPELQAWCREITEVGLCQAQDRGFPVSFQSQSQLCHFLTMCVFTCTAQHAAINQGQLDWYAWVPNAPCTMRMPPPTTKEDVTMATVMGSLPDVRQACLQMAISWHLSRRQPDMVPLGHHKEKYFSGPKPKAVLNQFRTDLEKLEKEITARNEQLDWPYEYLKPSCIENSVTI
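Hydroperoxide product was detected by ferrous iron/xylenol orange as the 573 to 405 nm absorbance ratio. Arachidonic acid at 40 uM (final) was turned over for 30 min at room temperature by 150 nM human 12hLO, pH 7.0 Hepes buffer, after 15 min compound preincubation.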
IL1B secr inh – qHTS for Inhibitors of Inflammasome Signaling: IL-1-beta AlphaLISA Primary Screen; activity change, % at 57.5 µM; AID 743279, 2014; 4.7% of 360,000 active; THP-1 LPS/ATP IL-1B secretion, AlphaLISA, 16 h; active compounds read low; in the data active = activity change below about -50%; inconclusive = mostly about -30% to -49%
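THP-1 cells pretreated 1 hr with compounds (up to 57.5 uM final), then stimulated with LPS (250 ng/mL final) plus ATP (1.25 mM final); secreted IL-1B measured by AlphaLISA after 16 hr, decreased signal indicating inhibition.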
HT1080-NT tox – qHTS for induction of synthetic lethality in tumor cells producing 2HG: qHTS for the HT-1080-NT fibrosarcoma cell line. HT-1080-NT fibrosarcoma viability, CellTiter-Glo ATP luminescence, 48 h. Potency, µM (doses to about 46.1 µM), for the others: top-dose activity, negative = less viability, hits mostly cytotoxic. 1.6% of 360,000 active;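 note: NT is the 2HG producing partner of a matched IDH1 knockdown line; potency is the fitted concentration of half-maximal effect; 0% = DMSO-treated cells and -100% = media-only wells without cells; nearly all actives have a fitted effect of over 55% in size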
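HT-1080-NT fibrosarcoma cells (2HG-overproducing), 750 cells/well in RPMI with 5% FBS, dosed after 2 h and incubated 48 h at 37C. CellTiter-Glo luminescence normalized to DMSO and no-cell wells; concentration-response curves fitted and classed.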
DT40 TDP1 no CPT – qHTS for Inhibitors of human tyrosyl-DNA phosphodiesterase 1 (TDP1): qHTS in cells in absence of CPT; DT40 Tdp1-/- hTDP1 cells, no CPT, ATP luminescence, 48 h; AID 686978, 2013; Potency, µM (titrated, usually from 46.2 µM), for inactives: top-dose activity change, negative = growth inhibition, most hits filed as inhibitors; 15% of 420,000 active; note: potency is the fitted concentration of half-maximal effect; nearly all actives have a fitted effect of over 55% in size
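Compound effects on proliferation are scored in DT40 Tdp1-/-;hTDP1 cells in the absence of CPT. ATP levels (CellTiter-Glo luminescence) are recorded after a ≥48 hr, 37 °C incubation.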
HT1080 IDH1KD tx – qHTS for induction of synthetic lethality in tumor cells producing 2HG: qHTS for the HT-1080-IDH1KD cell line. Potency, µM (highest dose often 46.1 µM), for inactives: at the highest dose activity, negative = toxicity, most hits filed as cytotoxic. HT-1080 IDH1 knockdown viability, ATP luminescence, 48 h. 2% of 360,000 active;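 note: potency is the fitted concentration of half-maximal effect; 0% = DMSO wells and -100% = cell-free medium wells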
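IDH1KD HT-1080 cells, 750/well, RPMI + 5% FBS; compound pinned after 2 h settling; 48 h, 37 °C; CellTiter-Glo luminescence; % activity normalised to DMSO and no-cell wells; curves fitted, classed by r2 and efficacy.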
DT40 TDP1 CPT – qHTS for Inhibitors of human tyrosyl-DNA phosphodiesterase 1 (TDP1): qHTS in cells in presence of CPT. chicken DT40 Tdp1-/-;hTDP1 cells + 20 nM CPT, ATP luminescence, 48 h. Potency, µM (doses to about 46.2 µM), for the others: top-dose activity change, negative = growth inhibition, usual class: inhibitors. 12% of 420,000 active. AID 686979, 2013; note: potency is the fitted concentration of half-maximal effect; nearly all actives have a fitted effect of over 55% in size
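Chicken DT40 Tdp1-/- cells stably complemented with human TDP1 were seeded at 400 cells/well in medium containing 20 nM camptothecin, exposed to pin-transferred compounds, and grown at 37 °C for at least 48 hr. Viability was read as ATP luminescence.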
Numbers without * were called inactive; [ ] = dose if it differs, or a comment. The entries come from a sample that favours hits as a whole. Unless noted, calls come from the whole dose curve; as a rule, active = well fitted curve in the direction sought with a large enough effect; inconclusive = small, poorly fitted or top-dose-only effect, or another doubt; inactive = no such curve, though single readings can be large; an effect the other way counts as inactive or inconclusive. Unless noted, % is set by controls: 0 for no effect and ±100 for the full control effect.

For COCCn1c(C)cc(C(=O)CSc2ccc3ccccc3n2)c1C the results were 12-LOX inh -28.4%, IL1B secr inh -4.0, HT1080-NT tox -16.2%, DT40 TDP1 no CPT inconclusive, HT1080 IDH1KD tx -13.6% and DT40 TDP1 CPT inconclusive.
`Cc1c(Cl)cccc1NC(=O)C(C)n1nnc2sc3c(c2c1=O)CCCC3` (stereo unspecified) gave 12-LOX inh -24.4%, DT40 TDP1 no CPT -17.9% and DT40 TDP1 CPT inconclusive.
Screening COc1ccc(C(=O)NC(C(=O)NCc2ccccn2)C(C)C)cc1 (stereo unspecified) returned 12-LOX inh 76.6%, IL1B secr inh 17.2, HT1080-NT tox 6.5%, DT40 TDP1 no CPT -6.9%, HT1080 IDH1KD tx 0.7% and DT40 TDP1 CPT 1.8%.
For O=C1c2ccccc2C(Nc2ccccc2)N1Cc1ccc2c(c1)OCO2 (stereo unspecified) the results were 12-LOX inh -0.1%, IL1B secr inh inconclusive, HT1080-NT tox -20.7%, DT40 TDP1 no CPT -12.7%, HT1080 IDH1KD tx -28.4% and DT40 TDP1 CPT -0.6%.
`COc1cc(/C=C/c2nc3ccccc3c(=O)[nH]2)ccc1O` gave 12-LOX inh inconclusive, IL1B secr inh inconclusive, HT1080-NT tox -29.8%, DT40 TDP1 no CPT 16.4µM*, HT1080 IDH1KD tx inconclusive and DT40 TDP1 CPT inconclusive.
CO[C@H]1C(=O)N(C2CCN(S(=O)(=O)c3cccc(F)c3)CC2)[C@H]1c1ccncc1 was read as 12-LOX inh 17.7%.
COc1ccccc1CCNC(=O)C(=O)NCC(c1ccco1)S(=O)(=O)c1ccc(C)cc1 (stereo unspecified) was read as 12-LOX inh inconclusive, DT40 TDP1 no CPT inconclusive and DT40 TDP1 CPT 20.6µM*.
For Cc1cc2cc(CNC(=S)Nc3cccc(Br)c3)ccc2[nH]1 the results were 12-LOX inh 28.2µM*.
`CN(C)C(=O)c1ccc(-c2nccc(Nc3ccc(F)cc3)n2)cc1` gave 12-LOX inh inconclusive, DT40 TDP1 no CPT -17.6% and DT40 TDP1 CPT -28.3%.
For O=C(CN1CCOCC1)Nc1cccc(C(=O)Nc2cccc(C(F)(F)F)c2)c1 the results were 12-LOX inh 3.8%, IL1B secr inh 21.2, HT1080-NT tox -7.8%, DT40 TDP1 no CPT inconclusive, HT1080 IDH1KD tx -2.5% and DT40 TDP1 CPT -29.3%.
O=C(O)CNS(=O)(=O)c1ccc2c(c1)Cc1cc(S(=O)(=O)NCC(=O)O)ccc1-2 was read as 12-LOX inh 8.91µM*, IL1B secr inh 12.5, HT1080-NT tox 2.0%, DT40 TDP1 no CPT -0.3%, HT1080 IDH1KD tx 1.0% and DT40 TDP1 CPT 1.2%.
COc1cccc(-c2cnc3[nH]cc(CC(N)=O)c3c2)c1 was read as 12-LOX inh 11.4%[176 µM].
COc1ccc(NC(=O)Cn2c(=O)oc3cc(S(=O)(=O)N4CCCC4)ccc32)cc1 was read as 12-LOX inh 10.1%, IL1B secr inh -8.8, HT1080-NT tox 0.0%, DT40 TDP1 no CPT -20.2%, HT1080 IDH1KD tx 6.3% and DT40 TDP1 CPT -18.2%.
`COc1ccc(Nc2nc(N3CCOCC3)nc(N3CCOCC3)n2)cc1Cl` gave 12-LOX inh 0.0%, IL1B secr inh -57.8*, HT1080-NT tox 19.6%, DT40 TDP1 no CPT 20.6µM*, HT1080 IDH1KD tx -9.7% and DT40 TDP1 CPT inconclusive.
`CCC(C)NC(=O)C12CC3CC(CC(Cl)(C3)C1)C2` (stereo unspecified) gave 12-LOX inh 26.6%.
O=C(c1cc(C2CC2)nc2ccccc12)N1CCN(Cc2ccccc2)CC1 was read as 12-LOX inh 2.5%.
Screening Cc1cc(C)cc(OCC(=O)Nc2ccc(N3CCN(C(=O)c4ccco4)CC3)cc2)c1 returned 12-LOX inh 0.1%[57.4 µM], IL1B secr inh inconclusive, HT1080-NT tox -19.2%, DT40 TDP1 no CPT 17.8µM*, HT1080 IDH1KD tx -17.2% and DT40 TDP1 CPT 23.1µM*.
`CCCCn1c(-c2cccc3ccccc23)nc2cc3[nH]c(=O)c(C(C)C)nc3cc21` gave 12-LOX inh 1.1%, IL1B secr inh -13.4, HT1080-NT tox -28.8%, DT40 TDP1 no CPT 16.4µM*, HT1080 IDH1KD tx -7.1% and DT40 TDP1 CPT inconclusive.
`O=C(NNc1ncccc1-n1cccc1)c1ccc(Cl)cc1` gave 12-LOX inh 1.7%, IL1B secr inh -19.7, HT1080-NT tox -5.1%, DT40 TDP1 no CPT 7.31µM*, HT1080 IDH1KD tx 0.3% and DT40 TDP1 CPT inconclusive.
For CN(C)c1nc2c(c(=O)[nH]1)CCN(Cc1ccc(F)c(Cl)c1)CC2 the results were 12-LOX inh 47.4%.
For Cc1cc(C)cc(CC(Cc2nc3ccccc3[nH]2)c2nc3ccccc3[nH]2)c1 (stereo unspecified) the results were 12-LOX inh 0.0%, IL1B secr inh -69.3*, HT1080-NT tox 18.4µM*, DT40 TDP1 no CPT 25.9µM*, HT1080 IDH1KD tx inconclusive and DT40 TDP1 CPT inconclusive.
`O=C(OCc1nnc(-c2ccccc2)o1)c1ccc(S(=O)(=O)NCc2ccco2)cc1` gave 12-LOX inh -32.7%, IL1B secr inh 0.0, HT1080-NT tox 13.2%, DT40 TDP1 no CPT 23.1µM*, HT1080 IDH1KD tx 0.1% and DT40 TDP1 CPT inconclusive.
O=C(CCc1c[nH]c2ccccc12)N1CCC(N2CC3CC(C2)[C@H]2CCCC(=O)N2C3)CC1 (stereo partly specified) was read as 12-LOX inh -1.2%.
Cn1cnc(C(=O)N2CC(F)(F)C[C@H]2c2nc(C3CC3)no2)c1 was read as 12-LOX inh 18.9%.
Screening Cc1ccc(-n2cnc3cc(C(=O)NCc4ccccc4Cl)ccc32)c(C)c1 returned 12-LOX inh -12.7%, DT40 TDP1 no CPT 23.1µM* and DT40 TDP1 CPT 23.1µM*.
`Cc1ccc(C(=O)NCCN2C3=NC[C@H](C(C)C)N3C[C@H]2Cc2ccc(O)cc2)cc1Br` gave 12-LOX inh -26.8%, IL1B secr inh -24.3, HT1080-NT tox -26.3%, DT40 TDP1 no CPT 10.3µM*, HT1080 IDH1KD tx -29.4% and DT40 TDP1 CPT 5.17µM*.
Screening COc1ccc(CNC(=O)CCc2c(C)c3cc4c(C)coc4c(C)c3oc2=O)cc1OC returned 12-LOX inh -22.0%, DT40 TDP1 no CPT inconclusive and DT40 TDP1 CPT -4.4%.
`C=CCNC(=O)N[C@H]1CCN(C(=O)CSC)[C@@H]1C(=O)N1CCC[C@@H]1C(N)=O` gave 12-LOX inh 19.2%[176 µM].
